Compounds without any hit were thinned out: in the full panel of roughly 83,000, 20% have a hit.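 Single-concentration screen, 48 h exposure, 96-well plates. Endpoint: percent growth. Below 10 = active.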 A number with no mark means an inactive call. Active and inactive are the calls of the source.

Holding throughout (test): NCI-60 one-dose screen, 48 h (100 = growth as untreated, 0 = no growth, -100 = all killed)
The test system of one test is NCI-H23 lung. Conditions: 10 µM unless noted.
Another test has as its system NCI-H226 lung. Conditions: 10 µM unless noted.
The next test has as its system NCI-H322M lung. To be noted: 10 µM unless noted.
The next test concerns HOP-62 NSCLC. To be noted: 10 µM unless noted.
The next test deals with NCI-H460 lung. Conditions: 10 µM unless noted.
The test system of the next test is HOP-92 NSCLC. To be noted: 10 µM.
For another test, the system named is NCI-H522 lung. To be noted: 10 µM unless noted.
For a further test, the system named is A549/ATCC NSCLC. To be noted: 10 µM unless noted.
For the next test, the system named is 786-0 renal. To be noted: 10 µM unless noted.
The test system of another test is COLO 205 colon. Conditions: 10 µM unless noted.
For a further test, the system named is DU-145 prostate. To be noted: 10 µM unless noted.
In the next test the test system is K-562 leukemia. To be noted: 10 µM unless noted.
Another test concerns MALME-3M melanoma. To be noted: 10 µM unless noted.
In a further test the test system is MDA-MB-231 breast. Conditions: 10 µM unless noted.
Another test relates to SF-268 CNS. Conditions: 10 µM unless noted.
Another test relates to SF-295 CNS. Conditions: 10 µM unless noted.
Another test concerns SF-539 CNS. Conditions: 10 µM unless noted.
Another test relates to UACC-257 melanoma. Conditions: 10 µM unless noted.

For the compound `CC/C(=C/c1c(O)cccc1OC)c1ccc2c(OC)cccc2[o+]1`, the growth in the test with NCI-H23 lung was 98.9%; with NCI-H226 lung it was 99%; in the test on NCI-H322M lung it was 101%; in the test with HOP-62 NSCLC, 101%; in the test with NCI-H460 lung, 103%; in the test on HOP-92 NSCLC it was 110%. The growth is 93.2% with NCI-H522 lung; 102% in the test on A549/ATCC NSCLC; 101% with 786-0 renal; 110% in the test on COLO 205 colon; 112% in the test with DU-145 prostate; 96.6% in the test on K-562 leukemia. Besides, the growth is 105% with MALME-3M melanoma; 102% in the test with MDA-MB-231 breast; 100% with SF-268 CNS; 98.5% in the test with SF-295 CNS; 98.5% in the test with SF-539 CNS; 101% in the test on UACC-257 melanoma.

Take `Cn1ccnc1C(=O)/C=C/c1ccc(CNC(=O)c2ccc(Cl)cc2)cc1`: the growth with NCI-H23 lung was -7.45% (active); in the test with NCI-H226 lung, 4.1% (active); with NCI-H322M lung, 6.29% (active); in the test on HOP-62 NSCLC, 16.3%; in the test on NCI-H460 lung it was -18.9% (active); in the test on HOP-92 NSCLC, 10.3%. In addition, the growth in the test on NCI-H522 lung is 7.07% (active); with A549/ATCC NSCLC it was 8.09% (active); in the test on 786-0 renal it was 12.4%; with COLO 205 colon, 13.6%; with DU-145 prostate it was 10.2%; in the test on K-562 leukemia it was 13.2%. The growth in the test on MALME-3M melanoma was 73.5%; in the test with MDA-MB-231 breast, 13.3%; in the test on SF-268 CNS, 10.1%; in the test on SF-295 CNS it was 13.8%; in the test on SF-539 CNS, -26.7% (active); in the test on UACC-257 melanoma, 67.9%.

On to `COc1ccc2c(c1)c(CC(=O)[Se]CC#N)c(C)n2C(=O)c1ccc(Cl)cc1`, for which the growth in the test with NCI-H23 lung was -11.3% (active); with NCI-H226 lung, 29.6%; in the test with NCI-H322M lung, -1.05% (active); in the test on HOP-62 NSCLC, 14.1%; in the test with NCI-H460 lung, 14.5%; with HOP-92 NSCLC, 26.3%. The growth in the test with NCI-H522 lung was -51.3% (active); in the test on A549/ATCC NSCLC, -9.27% (active); in the test on 786-0 renal, 47.3%; with COLO 205 colon it was -24.8% (active); in the test on DU-145 prostate it was -37.1% (active); with K-562 leukemia, 14.5%. The growth is 6.79% (active) in the test with MALME-3M melanoma; 9.39% (active) with MDA-MB-231 breast; 35.6% with SF-268 CNS; -11.7% (active) with SF-295 CNS; 9.61% (active) with SF-539 CNS; -10% (active) in the test with UACC-257 melanoma.

As to `CCCCCc1ccc(S(=O)(=O)Nc2cccc(-c3csc(NC(=O)CNCCN(C)C)n3)c2)cc1`, the growth with NCI-H23 lung was 94.6%; with NCI-H226 lung it was 87.5%; with NCI-H322M lung, 90.4%; in the test with HOP-62 NSCLC, 98.8%; in the test on NCI-H460 lung, 51.9%; in the test with HOP-92 NSCLC, 53%. Further, the growth is 91% with NCI-H522 lung; 84.8% in the test with A549/ATCC NSCLC; 61.6% with 786-0 renal; 74.6% in the test on COLO 205 colon; 84.8% in the test with DU-145 prostate; 9.48% (active) with K-562 leukemia. The growth in the test with MALME-3M melanoma is 74%; in the test with MDA-MB-231 breast, 93.5%; with SF-268 CNS, 78.6%; in the test on SF-295 CNS, 95.5%; with SF-539 CNS, 91.1%; in the test on UACC-257 melanoma, 96.1%.

In the case of `Cn1ccnc1C(=O)/C=C/c1ccc(CNC(=O)c2ccc(S(F)(F)(F)(F)F)cc2)cc1`, the growth with NCI-H23 lung was 3.4% (active); in the test on NCI-H226 lung, 27%; with NCI-H322M lung, 7.63% (active); in the test on HOP-62 NSCLC it was 17.5%; with NCI-H460 lung, -18.1% (active); with HOP-92 NSCLC, 74.3%. For the same compound, the growth was 29.5% in the test on NCI-H522 lung; 16% in the test with A549/ATCC NSCLC; 13.1% with 786-0 renal; 41.8% with COLO 205 colon; 13.8% in the test with DU-145 prostate; 18.9% with K-562 leukemia. In addition, the growth with MALME-3M melanoma is 89.9%; in the test on MDA-MB-231 breast, 5.17% (active); with SF-268 CNS, 6.38% (active); in the test with SF-295 CNS it was 26.8%; in the test on SF-539 CNS, -36% (active); in the test on UACC-257 melanoma it was 89.9%.

With `CCc1ccc(SC2c3ccc(N(CC)CC)cc3Oc3nc(N)c(C#N)c(N)c32)cc1` (configuration not stated), the growth is -85.1% (active) in the test with NCI-H23 lung; -84.1% (active) in the test on NCI-H226 lung; -76.6% (active) in the test on NCI-H322M lung; 3.17% (active) with HOP-62 NSCLC; -58.3% (active) in the test with NCI-H460 lung; -44.1% (active) with HOP-92 NSCLC. For the same compound, the growth in the test on NCI-H522 lung was -38.4% (active); in the test on A549/ATCC NSCLC it was -0.807% (active); with 786-0 renal, -89.2% (active); in the test on COLO 205 colon it was -52.8% (active); in the test with DU-145 prostate, -86.3% (active); in the test on K-562 leukemia, 1.74% (active). Further, the growth in the test with MALME-3M melanoma is -40.8% (active); with MDA-MB-231 breast, -83.8% (active); in the test on SF-268 CNS, -24.3% (active); in the test on SF-295 CNS, -76.2% (active); in the test on SF-539 CNS, -94.1% (active); in the test on UACC-257 melanoma, 6.57% (active).

`NC(N)=Nc1ccc(Oc2cccc(NC(N)=Nc3ccc(I)cc3F)c2)cc1`: the growth in the test on NCI-H23 lung is 77.4%; with NCI-H226 lung, 88.2%; in the test with NCI-H322M lung it was 80.4%; in the test on HOP-62 NSCLC, 76.4%; in the test on NCI-H460 lung it was 65.9%; in the test on HOP-92 NSCLC it was 39%. Besides, the growth in the test on NCI-H522 lung is 66.8%; with A549/ATCC NSCLC, 68.7%; with 786-0 renal it was 86.4%; in the test with COLO 205 colon, 48.9%; in the test with DU-145 prostate it was 97.6%; in the test on K-562 leukemia, 69.9%. For the same compound, the growth was 83% in the test with MALME-3M melanoma; 83.6% with MDA-MB-231 breast; 36.4% with SF-268 CNS; 77.3% in the test with SF-295 CNS; 62.6% with SF-539 CNS; 86.4% with UACC-257 melanoma.

With `CN(C)CCNC(=O)c1ccc(-c2nc3ccc4[nH]ncc4c3c3c2COCC3)cc1`, the growth is -5.76% (active) in the test on NCI-H23 lung; 9.31% (active) in the test on NCI-H226 lung; 2.32% (active) in the test on NCI-H322M lung; 5.23% (active) in the test on HOP-62 NSCLC; 6.12% (active) in the test on NCI-H460 lung; -24.1% (active) with HOP-92 NSCLC. The growth is -46% (active) in the test with NCI-H522 lung; 38.5% with A549/ATCC NSCLC; 22.6% in the test on 786-0 renal; -52.3% (active) in the test on COLO 205 colon; 4.89% (active) with DU-145 prostate; 8.14% (active) in the test on K-562 leukemia. For the same compound, the growth in the test with MALME-3M melanoma is -24% (active); in the test on MDA-MB-231 breast, -5.19% (active); with SF-268 CNS it was -16.2% (active); in the test on SF-295 CNS it was 3.44% (active); in the test on SF-539 CNS, -53% (active); in the test on UACC-257 melanoma, 22.1%.

`CCCCCc1ccc(S(=O)(=O)Nc2cc(-c3csc(NC(=O)CN4CCN(C)CC4)n3)ccc2OC)cc1`: the growth with NCI-H23 lung was 49.8%; in the test with NCI-H226 lung, 74.6%; in the test with NCI-H322M lung, 5.27% (active); in the test with HOP-62 NSCLC, 60.3%; in the test with NCI-H460 lung it was -61.5% (active); in the test on HOP-92 NSCLC, 22.1%. Moreover, the growth in the test with NCI-H522 lung is -51.9% (active); in the test on A549/ATCC NSCLC, 15.1%; with 786-0 renal it was -75% (active); in the test on COLO 205 colon it was -57.6% (active); in the test on DU-145 prostate it was 22.1%; in the test on K-562 leukemia it was -27.9% (active). Moreover, the growth was -84.6% (active) in the test on MALME-3M melanoma; -38.1% (active) in the test on MDA-MB-231 breast; -24.5% (active) in the test on SF-268 CNS; -68.2% (active) in the test on SF-295 CNS; -80.8% (active) with SF-539 CNS; -49.2% (active) in the test on UACC-257 melanoma.

The record behind these values is PubChem BioAssay (NCI).
